Source: PubChem BioAssay AID1159580 (chemical genetic matrix, 2015)
“And” between values parts separate entries of the source, which are not always exact repeats. Equal values may be shown once. In all, about 5,500 compounds went through this assay and about 2,000 (36%) were called active. Not shown: some 18% with an inconclusive outcome. Rule as the data show it: active = normalized growth mostly below about 0.91 (no sharp cut-off); inconclusive = no clear call, values can overlap the other calls; inactive = mostly above about 0.92. The list shows a part of the results. The source holds several records for some structures; these can differ, active in one and inactive in another.

Assay: chemical genetic growth profiling, strain panel (AID 1159580);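 also: tested at 20 µM; growth read once vehicle control cultures reached saturation at 30 °C; 1 = growth at the plate median or of vehicle wells; lower values mean less growth of the strain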
Settings: S. cerevisiae deletion strains, growth OD

For `Fc1ccc(C(c2ccc(F)cc2)N2CCN(C/C=C/c3ccccc3)CC2)cc1`, the normalized growth (locus YAL013W, strain DEP1, stronger effect = lower value) was 0.996 (inactive) and 0.961 (inactive), the normalized growth (locus YAL021C, strain ccr4, stronger effect = lower value) was 0.625 (active) and the normalized growth (locus YAL026C, strain drs2, stronger effect = lower value) was 0.0836 (active). For the same compound, the normalized growth (locus YAL030W, strain snc1, stronger effect = lower value) was 0.293 (active), the normalized growth (locus YAL040C, strain CLN3, stronger effect = lower value) was 1.02 (inactive) and the normalized growth (locus YBL061C, strain skt5, stronger effect = lower value) was 0.214 (active). The normalized growth (locus YBR009C, strain hhf1, stronger effect = lower value) was 0.263 (active), the normalized growth (locus YBR021W, strain FUR4, stronger effect = lower value) was 0.978 (inactive) and the normalized growth (locus YBR023C, strain chs3, stronger effect = lower value) was 0.22 (active). For the same compound, the normalized growth (locus YBR171W, strain sec66, stronger effect = lower value) was 0.662 (active), the normalized growth (locus YBR229C, strain ROT2, stronger effect = lower value) was 0.989 (inactive) and the normalized growth (locus YBR231C, strain swc5, stronger effect = lower value) was 0.147 (active). For the same compound, the normalized growth (locus YBR279W, strain paf1, stronger effect = lower value) was 0.488 (active), the normalized growth (locus YCL011C, strain gbp2, stronger effect = lower value) was 0.221 (active) and the normalized growth (locus YCL016C, strain dcc1, stronger effect = lower value) was 0.234 (active). The normalized growth (locus YCL029C, strain bik1, stronger effect = lower value) was 0.945 (inactive), the normalized growth (locus YCL061C, strain MRC1 (second series), stronger effect = lower value) was 0.96 (inactive) and the normalized growth (locus YCL069W, strain vba3, stronger effect = lower value) was 0.18 (active). The normalized growth (locus YCR088W, strain abp1, stronger effect = lower value) was 0.374 (active), the normalized growth (locus YDL005C, strain med2, stronger effect = lower value) was 0.263 (active) and the normalized growth (locus YDL035C, strain GPR1, stronger effect = lower value) was 0.976 (inactive). For the same compound, the normalized growth (locus YDL040C, strain nat1, stronger effect = lower value) was 0.666 (active), the normalized growth (locus YDL074C, strain BRE1, stronger effect = lower value) was 0.904 (inactive) and the normalized growth (locus YDL101C, strain DUN1, stronger effect = lower value) was 0.973 (inactive). For the same compound, the normalized growth (locus YDL134C, strain PPH21, stronger effect = lower value) was 0.993 (inactive), the normalized growth (locus YDL185W, strain tfp1, stronger effect = lower value) was 0.966 (inactive) and the normalized growth (locus YDL192W, strain arf1, stronger effect = lower value) was 0.973 (inactive). For the same compound, the normalized growth (locus YDR001C, strain nth1, stronger effect = lower value) was 0.442 (active), the normalized growth (locus YDR069C, strain doa4, stronger effect = lower value) was 0.479 (active) and the normalized growth (locus YDR101C, strain arx1, stronger effect = lower value) was 0.967 (inactive). The normalized growth (locus YDR137W, strain rgp1, stronger effect = lower value) was 1.01 (inactive), the normalized growth (locus YDR150W, strain NUM1, stronger effect = lower value) was 0.985 (inactive) and 0.925 (active) and the normalized growth (locus YDR159W, strain sac3, stronger effect = lower value) was 0.15 (active). The normalized growth (locus YDR162C, strain NBP2, stronger effect = lower value) was 0.966 (inactive), the normalized growth (locus YDR195W, strain ref2) was 1.05 (inactive) and the normalized growth (locus YDR297W, strain sur2, stronger effect = lower value) was 0.322 (active). The normalized growth (locus YDR318W, strain mcm21, stronger effect = lower value) was 0.951 (inactive), the normalized growth (locus YDR334W, strain swr1, stronger effect = lower value) was 0.208 (active) and the normalized growth (locus YDR335W, strain msn5, stronger effect = lower value) was 0.368 (active). For the same compound, the normalized growth (locus YDR363W, strain ESC2, stronger effect = lower value) was 0.922 (inactive), the normalized growth (locus YDR388W, stronger effect = lower value) was 0.88 (active) and the normalized growth (locus YDR392W, strain spt3, stronger effect = lower value) was 0.104 (active). For the same compound, the normalized growth (locus YDR502C, strain sam2, stronger effect = lower value) was 0.988 (inactive), the normalized growth (locus YEL003W, strain gim4, stronger effect = lower value) was 0.326 (active) and the normalized growth (locus YEL037C, strain rad23, stronger effect = lower value) was 0.215 (active). The normalized growth (locus YEL061C, strain CIN8 (second series), stronger effect = lower value) was 0.229 (active), the normalized growth (locus YEL061C, strain CIN8, stronger effect = lower value) was 0.991 (inactive) and the normalized growth (locus YER015W, strain faa2, stronger effect = lower value) was 0.346 (active). For the same compound, the normalized growth (locus YER016W, strain bim1, stronger effect = lower value) was 0.715 (active), the normalized growth (locus YER110C, stronger effect = lower value) was 0.974 (inactive) and the normalized growth (locus YER111C, strain swi4, stronger effect = lower value) was 0.663 (active). For the same compound, the normalized growth (locus YER155C, strain BEM2 (second series), stronger effect = lower value) was 0.736 (active), the normalized growth (locus YER155C, strain BEM2, stronger effect = lower value) was 1.01 (inactive) and the normalized growth (locus YER167W, strain BCK2, stronger effect = lower value) was 1.01 (inactive). For the same compound, the normalized growth (locus YFR010W, strain ubp6, stronger effect = lower value) was 0.297 (active), the normalized growth (locus YGL078C, strain dbp3, stronger effect = lower value) was 0.994 (inactive) and the normalized growth (locus YGL086W, strain mad1, stronger effect = lower value) was 0.999 (inactive). The normalized growth (locus YGL167C, strain pmr1, stronger effect = lower value) was 1.01 (inactive), the normalized growth (locus YGL173C, strain kem1, stronger effect = lower value) was 0.794 (active) and the normalized growth (locus YGL227W, strain vid30, stronger effect = lower value) was 0.243 (active). The normalized growth (locus YGL240W, strain doc1, stronger effect = lower value) was 0.819 (active), the normalized growth (locus YGL248W, strain PDE1, stronger effect = lower value) was 0.99 (inactive) and the normalized growth (locus YGL253W, strain hxk2, stronger effect = lower value) was 0.0972 (active). For the same compound, the normalized growth (locus YGR078C, strain PAC10, stronger effect = lower value) was 0.976 (inactive), the normalized growth (locus YGR135W, strain pre9, stronger effect = lower value) was 0.942 (inactive) and the normalized growth (locus YGR229C, strain SMI1, stronger effect = lower value) was 0.919 (inactive) and 0.24 (active). For the same compound, the normalized growth (locus YGR252W, strain gcn5, stronger effect = lower value) was 1.07 (inactive), the normalized growth (locus YHR013C, strain ard1, stronger effect = lower value) was 0.149 (active) and the normalized growth (locus YHR027C, strain rpn1, stronger effect = lower value) was 0.556 (active). The normalized growth (locus YHR030C, strain SLT2, stronger effect = lower value) was 0.994 (inactive) and 0.988 (inactive), the normalized growth (locus YHR079C, strain IRE1 (second series), stronger effect = lower value) was 0.972 (inactive) and the normalized growth (locus YHR079C, strain IRE1, stronger effect = lower value) was 0.991 (inactive). The normalized growth (locus YHR094C, strain hxt1, stronger effect = lower value) was 0.977 (inactive), the normalized growth (locus YHR129C, strain ARP1, stronger effect = lower value) was 0.992 (inactive) and the normalized growth (locus YHR142W, strain chs7, stronger effect = lower value) was 0.127 (active). The normalized growth (locus YHR200W, strain rpn10, stronger effect = lower value) was 0.973 (inactive), the normalized growth (locus YIL066C, strain RNR3, stronger effect = lower value) was 0.965 (inactive) and the normalized growth (locus YIL073C, strain SPO22, stronger effect = lower value) was 1.52 [resistant] (active). The normalized growth (locus YIL125W, strain kgd1, stronger effect = lower value) was 0.986 (inactive), the normalized growth (locus YIR030C, strain dcg1, stronger effect = lower value) was 0.98 (inactive) and the normalized growth (locus YJL092W, strain hpr5, stronger effect = lower value) was 0.282 (active). The normalized growth (locus YJL095W, strain BCK1 (second series), stronger effect = lower value) was 0.0776 (active), the normalized growth (locus YJL095W, strain BCK1, stronger effect = lower value) was 0.918 (inactive) and 0.981 (inactive) and the normalized growth (locus YJL115W, strain asf1, stronger effect = lower value) was 0.435 (active). For the same compound, the normalized growth (locus YJL129C, strain trk1, stronger effect = lower value) was 0.215 (active), the normalized growth (locus YJL134W, strain LCB3, stronger effect = lower value) was 0.983 (inactive) and the normalized growth (locus YJL154C, strain vps35, stronger effect = lower value) was 0.686 (active). For the same compound, the normalized growth (locus YJL164C, strain tpk1, stronger effect = lower value) was 0.176 (active), the normalized growth (locus YJL166W, strain qcr8, stronger effect = lower value) was 0.19 (active) and the normalized growth (locus YJL168C, strain set2, stronger effect = lower value) was 0.977 (inactive). The normalized growth (locus YJL187C, strain SWE1 (second series), stronger effect = lower value) was 0.946 (inactive), the normalized growth (locus YJL187C, strain SWE1, stronger effect = lower value) was 0.231 (active) and the normalized growth (locus YJR043C, strain POL32, stronger effect = lower value) was 0.983 (inactive). The normalized growth (locus YJR066W, strain TOR1, stronger effect = lower value) was 0.928 (inactive).
